The text below walks through data of PubChem BioAssay (Tox21).

Test [1] in a line: qHTS assay to identify aromatase inhibitors - cell viability counter screen (AID 743084).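 Note: cells stimulated with testosterone during compound exposure; nearly all actives have a fitted effect of over 55% in size.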
The target in test [2] is Aryl hydrocarbon receptor (Homo sapiens) (UniProt P35869). Briefly: qHTS assay to identify small molecule that activate the aryl hydrocarbon receptor (AhR) signaling pathway (AID 743085).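 For activation: HG2L7.5c1 human HepG2 liver cells with stably integrated DRE-driven firefly reporter; series mostly up to about 70 µM.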 Note: nearly all actives have a fitted effect of over 15% in size. Note: potency is the fitted concentration of half-maximal effect. The essentials: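 AhR agonist activity is inferred from enhanced light output of a DRE-controlled firefly luciferase reporter in HepG2 cells, measured with ONE-Glo following 24 h treatment at 37C.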

A short description of test [3]: qHTS assay to identify small molecule that activate the aryl hydrocarbon receptor (AhR) signaling pathway - cell viability counter screen (AID 743086).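 Note: HepG2 liver cells carrying the AhR DRE luciferase reporter; series mostly up to about 70 µM; nearly all actives have a fitted effect of over 45% in size.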 The essentials:
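HepG2-AhR-luc (HG2L7.5c1) cells, 4000/well, treated 24 h at 37 C with compound; viability measured as CellTiter-Fluor fluorescence after 30 min in the same wells as the luciferase read.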

In test [4] the target is Peroxisome proliferator-activated receptor gamma (Homo sapiens) (UniProt P37231). Description: qHTS assay to identify small molecule agonists of the peroxisome proliferator-activated receptor gamma (PPARg) signaling pathway (AID 743094; active = well fitted activation curve with a large enough effect in the signal ratio in the repeat runs, not every such curve was filed as active; the % refers to the signal ratio). An outline of the steps: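 Stably transfected HEK293H cells (GeneBLAzer PPARg UAS-bla) were incubated with test substances for 17 h at 37C after a 5 h pre-incubation; beta-lactamase activity was then detected by FRET substrate fluorescence.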

Test [5] has the same target. Description: qHTS assay to identify small molecule antagonists of the peroxisome proliferator-activated receptor gamma (PPARg) signaling pathway (AID 743191; calls by dose curve; note: nearly all actives have a fitted effect of over 30% in size; note: potency is the fitted concentration of half-maximal effect; for ratio activity, negative = inhibition: series mostly up to about 63 µM). The essentials: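 GeneBLAzer PPARg UAS-bla HEK293H cells, 5 h post-plating, exposed to compounds 17 h at 37C. LiveBLAzer B/G FRET substrate added for 1 h at room temperature; beta-lactamase reporter read by fluorescence intensity.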

Test [6] is described as follows: qHTS assay to identify small molecule antagonists of the peroxisome proliferator-activated receptor gamma (PPARg) signaling pathway - cell viability counter screen (AID 743194). Note: nearly all actives have a fitted effect of over 55% in size. An outline of the steps:
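Cytotoxicity counter screen in PPARg-bla HEK293H cells, same wells as reporter assay. Compounds plus 50 nM rosiglitazone (final) for 17 h at 37 C, then viability read by CellTiter-Glo luminescence.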

A short description of test [7]: qHTS assay for small molecule agonists of the antioxidant response element (ARE) signaling pathway - cell viability counter screen (AID 743203; calls by dose curve; note: nearly all actives have a fitted effect of over 55% in size). The essentials: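 Cells (ARE-bla HepG2, 2,000/well) receive DMSO-dissolved compounds after a 5 hrs rest. Plates incubate 16 hrs at 37C/5% CO2. CellTiter-Glo luminescence is then recorded after 30 min at room temperature.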

Test [8] can be described thus: qHTS assay for small molecule activators of the heat shock response signaling pathway - cell viability counter screen (AID 743209). Note: nearly all actives have a fitted effect of over 50% in size. An outline of the steps:
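Quantitative HTS format, Tox21 10K library. HeLa cells carrying an HSE-driven beta-lactamase reporter were treated 5 h at 37 C, then assessed for viability by CellTiter-Glo luminescence.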

The nature of test [9]: qHTS assay for small molecule agonists of the antioxidant response element (ARE) signaling pathway (AID 743202; active = well fitted activation curve with a large enough effect in the signal ratio in the repeat runs, not every such curve was filed as active; the % refers to the signal ratio; note: potency is the fitted concentration of half-maximal effect). An outline of the steps: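 Agonist mode reporter screen: HepG2 cells with ARE-controlled beta-lactamase are incubated with test compounds for 16 h at 37 C, and beta-lactamase activity is measured as fluorescence of cleaved B/G FRET substrate.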
Test [10] is described as follows: qHTS assay for small molecule activators of the heat shock response signaling pathway (AID 743210; active = well fitted activation curve with a large enough effect in the signal ratio in the repeat runs, with a control signal flat, not every such curve was filed as active; the % refers to the signal ratio;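 note: HeLa cells with beta-lactamase reporter driven by heat shock elements; series mostly up to about 63 µM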). An outline of the steps:
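Quantitative high-throughput format using an engineered HeLa line in which heat shock response elements drive beta-lactamase; after 5 h with compound, cells received a B/G FRET substrate and fluorescence was read.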

Structures are written as SMILES. Inconclusive results are not listed. Values without a mark were called inactive. Calls of active or inactive are those of the source. Unless noted, calls come from the whole dose curve; as a rule, active = well fitted curve in the direction sought with a large enough effect in the repeat runs; inconclusive = weak or mixed curves; inactive = no such curve, though single readings can be large; an effect the other way counts as inactive or inconclusive.
% is set by controls: 0 for no effect and ±100 for the full control effect.

Sequence of Aryl hydrocarbon receptor (Homo sapiens) (P35869 whole entry, looked up): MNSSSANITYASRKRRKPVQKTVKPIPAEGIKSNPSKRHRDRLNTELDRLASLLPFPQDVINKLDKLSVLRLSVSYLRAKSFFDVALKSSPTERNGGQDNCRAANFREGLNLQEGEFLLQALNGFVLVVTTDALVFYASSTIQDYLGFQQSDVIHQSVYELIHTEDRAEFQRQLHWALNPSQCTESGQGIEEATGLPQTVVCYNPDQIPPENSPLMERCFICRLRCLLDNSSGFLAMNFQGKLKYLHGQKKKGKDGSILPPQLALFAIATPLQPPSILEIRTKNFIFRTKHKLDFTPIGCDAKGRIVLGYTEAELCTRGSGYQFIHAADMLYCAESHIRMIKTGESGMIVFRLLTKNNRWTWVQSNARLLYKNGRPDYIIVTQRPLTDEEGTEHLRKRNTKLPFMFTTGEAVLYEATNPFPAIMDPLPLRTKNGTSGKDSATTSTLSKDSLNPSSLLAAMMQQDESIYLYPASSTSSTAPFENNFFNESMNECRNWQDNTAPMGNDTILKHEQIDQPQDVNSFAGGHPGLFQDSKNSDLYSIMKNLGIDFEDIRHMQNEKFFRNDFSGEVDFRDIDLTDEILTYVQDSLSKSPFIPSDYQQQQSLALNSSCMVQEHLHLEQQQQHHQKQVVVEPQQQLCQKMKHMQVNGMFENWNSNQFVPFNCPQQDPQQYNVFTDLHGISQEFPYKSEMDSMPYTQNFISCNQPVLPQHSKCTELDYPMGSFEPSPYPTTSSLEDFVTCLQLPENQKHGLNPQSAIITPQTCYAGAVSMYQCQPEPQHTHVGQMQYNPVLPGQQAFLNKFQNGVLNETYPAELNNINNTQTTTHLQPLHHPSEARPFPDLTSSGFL
Sequence of Peroxisome proliferator-activated receptor gamma (Homo sapiens) (P37231 whole entry, looked up): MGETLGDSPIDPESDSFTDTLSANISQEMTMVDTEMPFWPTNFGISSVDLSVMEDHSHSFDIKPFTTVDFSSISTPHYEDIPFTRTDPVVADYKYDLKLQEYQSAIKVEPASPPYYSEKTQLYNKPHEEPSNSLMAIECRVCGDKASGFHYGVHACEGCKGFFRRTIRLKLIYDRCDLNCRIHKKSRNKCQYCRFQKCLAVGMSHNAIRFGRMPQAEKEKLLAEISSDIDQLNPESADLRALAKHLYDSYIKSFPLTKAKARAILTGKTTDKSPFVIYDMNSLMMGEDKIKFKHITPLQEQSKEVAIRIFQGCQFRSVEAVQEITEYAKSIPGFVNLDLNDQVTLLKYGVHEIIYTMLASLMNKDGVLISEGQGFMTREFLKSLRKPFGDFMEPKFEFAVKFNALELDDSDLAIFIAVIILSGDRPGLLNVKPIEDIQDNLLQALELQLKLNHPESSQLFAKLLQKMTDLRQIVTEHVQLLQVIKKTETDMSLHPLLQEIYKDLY

As for `CCCCCCCCCCCCCCCC(=O)OC/C=C(C)/C=C/C=C(C)/C=C/C1=C(C)CCCC1(C)C`, the Potency entry in test [1], in test [2], in test [3], in test [4], in [5] and in test [6] was “inactive” in each case. The Potency result in [7] and in test [8] was “inactive” in each case.

`C=C(C)C(=O)OC(C)C`: the Potency result in test [1], in [2], in test [3], in test [4], in test [5] and in [6] was “inactive” in each case. Further, the Potency result in test [9] and in [8] was “inactive” throughout.

`Cn1c(N)nc2nc[nH]c2c1=O`: the Potency result in test [1], in test [2], in [3], in test [4], in [5] and in test [6] was “inactive” in each case. Further, the Potency entry in test [9], in [7] and in test [8] was “inactive” in each case.

For the compound `COCCOCCOCCOCCOC`, the Potency entry in test [1], in test [2], in test [3], in test [4], in test [5] and in test [9] was “inactive” each time. Further, the Potency result in [7] and in [8] was “inactive” throughout.

Turning to `CCOC(=O)CC(=O)c1cc(F)c(Cl)nc1Cl`, the Potency entry in test [1], in test [2], in test [3], in [4], in test [5] and in [6] was “inactive” throughout. The Potency entry in test [9] and in test [8] was “inactive” in each case. Besides, the compound was called inactive in test [10].

As to `CCN(CCO)CCCC(C)Nc1ccnc2cc(Cl)ccc12` (configuration not stated), the Potency result in test [1], in test [2], in test [3] and in test [4] was “inactive” throughout. The ratio activity, negative = inhibition in test [5] was -5.98% [at 5.95 µM]. Moreover, the activity change, negative = cytotoxicity in [6] is 0.825% [at 5.95 µM]; in test [8], -18.6% [at 5.95 µM]. For the same compound, the activation in [9] was -5.09% [at 8.36 µM]; in [10], -0.125% [at 5.95 µM].

Regarding `CCN(CC)C(C)CN1c2ccccc2Sc2ccccc21` (configuration not stated), the Potency result in [1], in test [2], in test [3], in test [4], in test [5] and in [6] was “inactive” each time. Besides, the Potency entry in [7] and in test [8] was “inactive” in each case. Moreover, the compound was called inactive in test [10].

As for `C=Cc1c(C)c2cc3[nH]c(cc4nc(cc5nc(cc1[nH]2)C(C)=C5CCC(=O)O)C(CCC(=O)O)=C4C)c(C)c3C=C`, the Potency entry in [1], in [2], in test [3], in [4], in test [5] and in test [6] was “inactive” throughout. Besides, the Potency result in [8] was “inactive”.

For `Cc1ccccc1N=Nc1ccc(N=Nc2c(O)ccc3ccccc23)c(C)c1`, the Potency result in [1], in [3], in test [4], in [5], in test [6] and in test [7] was “inactive” each time. Further, the Potency result in [8] is “inactive”. For the same compound, in test [2], the Potency is 13.3 µM (active). Further, the outcome in test [10] was inactive.

On to `N#CCc1cccc(C(F)(F)F)c1`, for which the Potency result in [1], in [2], in test [3], in [4], in [5] and in test [6] was “inactive” in each case. In addition, the Potency entry in test [9], in test [7] and in [8] was “inactive” in each case. Besides, in [10], the outcome was inactive.

As for `OCC1CC2CC1C1CCC(CO)C21` (configuration not stated), the Potency entry in test [1], in test [2], in [3], in test [4], in test [5] and in test [6] was “inactive” in each case. The Potency entry in [9] and in [8] was “inactive” throughout. Besides, the compound was called inactive in test [10].

With `C=C(C)C(=O)OCCN(C)C`, the Potency entry in test [1], in test [2], in test [3], in test [4], in [5] and in test [6] was “inactive” each time. Also, the Potency entry in [7] and in [8] was “inactive” throughout. The result in test [10] was inactive.

`CC(C)(C)c1cc(CCC(=O)OCC(COC(=O)CCc2cc(C(C)(C)C)c(O)c(C(C)(C)C)c2)(COC(=O)CCc2cc(C(C)(C)C)c(O)c(C(C)(C)C)c2)COC(=O)CCc2cc(C(C)(C)C)c(O)c(C(C)(C)C)c2)cc(C(C)(C)C)c1O`: the Potency result in test [1], in [2], in test [3], in test [4], in [5] and in test [6] was “inactive” each time. Moreover, the Potency entry in [9], in test [7] and in test [8] was “inactive” in each case. Besides, the call in test [10] was inactive.

Consider `CNS(=O)(=O)Cc1ccc2[nH]cc(CCN(C)C)c2c1`, for which the Potency result in test [1], in [2], in test [3], in [4], in test [5] and in [6] was “inactive” each time. Moreover, the Potency result in test [9], in test [7] and in test [8] was “inactive” each time. The compound was called inactive in test [10].

As to `CC(=O)/C(C)=C/C1C(C)=CCCC1(C)C` (configuration not stated), the Potency entry in test [1], in test [2], in test [3], in test [4], in test [5] and in test [6] was “inactive” throughout. Also, the Potency entry in [9] and in test [8] was “inactive” in each case. Also, the result in test [10] was inactive.

As for `CC(C)CCCC(C)CCO` (configuration not stated), the Potency result in test [1], in test [2], in test [3], in test [4], in test [5] and in [6] was “inactive” throughout. For the same compound, the Potency result in test [9], in test [7] and in test [8] was “inactive” throughout.

In the case of `O=C(O)/C=C/c1cnc[nH]1`, the Potency result in test [1], in test [2], in test [3], in [4], in [5] and in test [6] was “inactive” in each case. For the same compound, the Potency result in test [9], in test [7] and in test [8] was “inactive” each time. Also, the compound was classed as inactive in test [10].

For the compound `C=CC[N+]1([C@H]2C[C@H]3[C@@H]4CC[C@H]5C[C@H](OC(C)=O)[C@@H](N6CCCCC6)C[C@]5(C)[C@H]4CC[C@]3(C)[C@H]2OC(=O)CC)CCCCC1`, the Potency entry in [1], in test [2], in test [3], in [4], in [5] and in [6] was “inactive” in each case. Moreover, the Potency result in test [9] and in [8] was “inactive” throughout. Further, the result in test [10] was inactive.

On to `Oc1ccc(Sc2ccc(O)cc2)cc1`, for which the Potency entry in [1], in test [2], in [3], in test [4], in [7] and in test [8] was “inactive” each time. In addition, the Potency in [5] is 16.2 µM (active); in [9] it was 22.8 µM (active). The compound was classed as inactive in test [10].

With `O=C(C(=O)c1ccc(Br)cc1)c1ccc(Br)cc1`, the Potency entry in [1], in test [2], in test [3], in test [4], in [5] and in test [6] was “inactive” in each case. The Potency entry in [9], in [7] and in test [8] was “inactive” in each case. For the same compound, the call in test [10] was inactive.

For `O=S(=O)(O)c1ccc(O)c2ncccc12`, the Potency result in [1], in test [2], in [3], in test [4], in test [5] and in test [6] was “inactive” each time. Further, the Potency result in [8] was “inactive”.

On to `Cc1ccc(C(C)c2ccc(C)c(C)c2)cc1C`, for which the Potency entry in test [1], in test [2], in [3], in [4], in [5] and in test [6] was “inactive” in each case. Also, in test [8], the Potency result was “inactive”. Besides, in test [10], the compound was classed as inactive.

On to `CC(=O)O[C@H]1C[C@@H]2CC[C@@H]3[C@H](CC[C@@]4(C)[C@H]3C[C@H]([N+]3(C)CCCCC3)[C@@H]4OC(C)=O)[C@@]2(C)C[C@@H]1N1CCCCC1`, for which the Potency result in test [1], in test [2], in test [3], in test [4], in [5] and in test [6] was “inactive” throughout. In test [9], the Potency result was “inactive”. For the same compound, the compound was called inactive in test [10].

With `CC(=O)NCCCS(=O)(=O)O`, the Potency entry in [1], in [2], in [3], in [4], in [5] and in test [6] was “inactive” in each case. The Potency entry in test [8] is “inactive”. Besides, the Potency in [9] was 26.5 µM (active). The outcome in [10] was inactive.
